# In publication PMC12864922, “TDP-43 directly inhibits mRNA accumulation in neurites through modulation of mRNA stability”:
# The full ranking holds about 9,900 sequences; the median of “r (bound/input frequency ratio)” is about 0.7, and the highest 2% start at about 6.5. The sample holds the highest values, similar sequences and a random draw of the others, so the mix is not that of the screen.
# B1: ENSMUSG00000034801.154|Sos2|134:138;197:201;231:235 (ssRNA)
# RNA: GGGAGUUCUACAGUCCGACGAUCGCUUCGAUAUCCGCAUGCUAUUGUUUGGUUUUUACAUCUAGGAGACUUAGGAAUAAUACCCACUGUUCUUAAACUCUUUGAGACCAUGUCUUAAAUGUCAGUAUUUGCUGCUGAAGACAAAAACGGAAAAUAGAAUGAAAUAAUAGAAUGCACACACAUUAUUAUUUUGUUAAAAUUAUAAACAGUUCUACAUAACCUGAUUAUAGAAGAAGGGCAACACAUCAUUAAGAUGUGCCUUUUGUUUUGCAGUCAUACGUGUUUAGCUAAUCAUUGUUUAGCUCUCUUGCGGUCGCACUAGUGUGGAAUUCUCGGGUGUCAAGG
# B2: ENSMUSG00000028439.239|Fam219a|33:39;67:71;117:126;145:149 (ssRNA)
# RNA: GGGAGUUCUACAGUCCGACGAUCGCUUCGAUAUCCGCAUGCUAUCACAGGAGUUUCUGCAAAAGACUAUGACAUCACACACACUGUGGUCUCACGAGGUACCUGGAGGUCAUACUGCACGGACAUGGGAAGUACGUGAAGAUUUAUUUCGGGAAAAGUGCACACACACAAGCUGUACUGGGUGUCAUCAUACCUGUUGCUUCUGCUGCUGGUCUGGUCUGAGGGAGGAAAGCUGAGGCUGUAGCUCAGUGAGAUGGUGGCUCUCCCAUGGCUGAAGACAAGUGCAAGCAGAGAGAGCCUCAGGCUCUUGCGGUCGCACUAGUGUGGAAUUCUCGGGUGUCAAGG
# B3: ENSMUSG00000031028.61|Tub|157:169;187:191 (ssRNA)
# RNA: GGGAGUUCUACAGUCCGACGAUCGCUUCGAUAUCCGCAUGCUAUCAGUCCCCUGCUGCAGUGGUGUUAUCACACCGGAAAGCCUCUUCACCUGGAGGUACAGAGGGAGAGGAAGCACAAGCCUGGCUGCUGUGGCUCAGCCAUCCACUCAGCCUACGAGUCAGAGACAGUGGGUGUCCCGGGAAGCAGGGGUACAGUGACACACACACAUACUACAGGGCACUCAAGCUCAUACUAGAAAAAGCUCUGGUGGUCAGCAGAAAGCACUCCCACUUCAAAAGGGCCCAUUAGGCCCAAAGGGGGUCUCUUGCGGUCGCACUAGUGUGGAAUUCUCGGGUGUCAAGG
# B4: ENSMUSG00000032194.9|Kank2 (ssRNA)
# RNA: GGGAGUUCUACAGUCCGACGAUCGCUUCGAUAUCCGCAUGCUAGAGUGAAUACAGGGAGGAGCCAGUGAGUCCCCCAGGACCCACCAGCCACAAGCCACGCAUCAAACCGUCCCUCCUCCAUCCCUCUGUCCCAUUCUGCCUCGGCAUUCCUCAGCCCCUGAACUUCCCUGAGGGAGCCCUGACAUCUACCAGGCUCAAGCUCCUGGAAGCCUUUCCCAGCACCCUGGGUUCAAAGCCAGAAAGCCAAGCUACAUUCUCCUCCCAGUUGGCACCAGUUGACAACGCCUUGGGUGUGGGUUUCUCUCUUGCGGUCGCACUAGUGUGGAAUUCUCGGGUGUCAAGG
# B5: ENSMUSG00000061578.1396|Ksr2 (ssRNA)
# RNA: GGGAGUUCUACAGUCCGACGAUCGCUUCGAUAUCCGCAUGCUAAAGUAUAUAUACCUAUAAAUGCUAUAUAUAUUAUAUAUGUGUAUAUACAUAAAGACUACUUCUUGUACAGCCCUCCACGGACCUCAGGCCCACUGUUUUCUCCAUGUCUGUCUGUACUGACUGUUGCAGAAUGAGCUGAUGUAUGAUCUUGAUUCUCCAUUUUCCUUCUGGACCACAUGUCUCUUCCUUUUCCUUUUUAGAUCUGUCUUGCUCUCUGUCUCUCUCACUCAUUGCCAACAUGUUGCUGGGAAAGAAUAUUUCUCUUGCGGUCGCACUAGUGUGGAAUUCUCGGGUGUCAAGG
# B6: ENSMUSG00000043670.80|Diras1|67:72 (ssRNA)
# RNA: GGGAGUUCUACAGUCCGACGAUCGCUUCGAUAUCCGCAUGCUACUGGCUAAGGAACUGCUCAUCCCAGUCAGGCCCAGAGAGGUUACCUUGCCUCUCCAUCUCUGUCCCACACACCCCAGCCAUGCCCACUGUCCCUGUCCCUCACAUUCUAUCACUGUGACCUCUGGGGAGUGCCCAUUGACCUCAUCUUCCUUCACUAAUAUCUUAUUUCUUUCACCUGAUCCUGUCCUUUCCCCGUGACCUCUGACCUGUGGCCUUCCCUGGGUCCAGAACACCCCUGUCCUCUCCUGUCUGCACACCAGCUCUUGCGGUCGCACUAGUGUGGAAUUCUCGGGUGUCAAGG
# B7: ENSMUSG00000090935.729|Synj2bp (ssRNA)
# RNA: GGGAGUUCUACAGUCCGACGAUCGCUUCGAUAUCCGCAUGCUAAUCAACCUCCAGUAACAUAUGUGGUUAGUAAGUGCUUCAGCUUGUGUAGCCAUUAAUAACCAAGUCAUAGGAUUGUGAAUCUAAAAUACUCCUGGGUAAAAUUUGUAUUAGAAUGGAAAAAAAAAUGAGGGUCAGAAAGGUGAGCUAACUUCAAGUUAGAUACUCCCCUCUAUUUUGGUCUCAAAUUUGUUUUAGUGUGUCCACAACAUGAAAACAUACAAAAACUAUAUUUUAAAAAUCAGUUUACUUUCAUCUUUUCUCUCUUGCGGUCGCACUAGUGUGGAAUUCUCGGGUGUCAAGG
# B8: ENSMUSG00000022095.164|Fam160b2|44:48 (ssRNA)
# RNA: GGGAGUUCUACAGUCCGACGAUCGCUUCGAUAUCCGCAUGCUAGGCUAGGCCGAGACACAAGCAGAUAGCUCUGGCAUUGUUCUUCCAUACUCCUCCAUGGCUGGGGCUGCUACCUCACCCGGCCUGAAUCUGUCUCAACCUGCAAGAGCACUCGGGCGGCGCCAGGCAUUACCUCACAACAGGCCUGCAGUUGUUGGCUUCCCUCCUGGGCAAGGAGGAGCAGGCCAGAGCCCCUUUUGCUUCCUUUUCCUGCCCAUGCCACCUCUCGAAGCCGGGCACAGGUUGCCAGGAGGUGACAUGAACUCUUGCGGUCGCACUAGUGUGGAAUUCUCGGGUGUCAAGG
# B9: ENSMUSG00000004113.278|Cacna1b|87:91;151:155;229:260 (ssRNA)
# RNA: GGGAGUUCUACAGUCCGACGAUCGCUUCGAUAUCCGCAUGCUAAAGUCAGGCCCCUGGCUUAGCACUAGAAAAAAUAAAACCUCAUGGCUGCUUUGCAAAGGGAAAACCCAUGCUCAGGAAGGUGUUCACACACCACAGAUAGCUGGGAGGCCACGAGAGAAAGGUUGCACACAGACAGGCAGGCACUCCUUGCACACGUCUCUCUGUUUUGAAACUUCUGAUGACUUCUUGGUGGCUUGUUGUCUUCUACCCCAUGUUUCUCACAGGAUCACACACACACACACACACACACACACACACACCUCUUGCGGUCGCACUAGUGUGGAAUUCUCGGGUGUCAAGG
# Target: TDP-43 (Homo sapiens, UniProt Q13148 1-414)
# Sequence (Q13148 whole entry): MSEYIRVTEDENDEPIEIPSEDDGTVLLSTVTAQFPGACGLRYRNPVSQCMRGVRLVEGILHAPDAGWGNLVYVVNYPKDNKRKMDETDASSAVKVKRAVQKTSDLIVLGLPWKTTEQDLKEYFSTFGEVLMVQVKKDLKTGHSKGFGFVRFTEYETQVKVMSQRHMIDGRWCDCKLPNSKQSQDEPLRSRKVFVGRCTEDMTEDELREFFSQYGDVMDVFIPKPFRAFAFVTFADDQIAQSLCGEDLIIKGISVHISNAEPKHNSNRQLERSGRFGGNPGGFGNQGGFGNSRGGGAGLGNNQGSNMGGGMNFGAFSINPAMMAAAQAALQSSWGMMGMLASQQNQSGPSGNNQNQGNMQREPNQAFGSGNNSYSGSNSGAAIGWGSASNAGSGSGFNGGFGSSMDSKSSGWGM
# Assay: RNA Bind-n-Seq with designed 260-mer pool; 25 mM Tris-HCl, 150 mM KCl, 3 mM MgCl2, BSA (printed 500 mg/mL), 20 units/mL SUPERase IN; pH not stated; 500 nM RNA pool, 1 h, 4 C; TDP-43 5, 50, 500 nM; high values mean tight binding
# Details: protein: recombinant; tags: SBP (GST cleaved off with PreScission; pGEX-GST-SBP)
# In short: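 In 25 mM Tris-HCl, 150 mM KCl, 3 mM MgCl2, BSA and SUPERase IN, 500 nM of an in vitro-transcribed 260-nt 3′ UTR oligo pool was incubated for 1 h at 4 °C with SBP-tagged TDP-43 (5, 50 or 500 nM) captured on streptavidin beads. RNA remaining after washes was biotin-eluted, reverse transcribed, PCR-amplified and sequenced. Binding, R, is the bound-sample abundance of each oligo, normalized to mapped reads, divided by its abundance in input. Each duplicate used a separate, independent protein batch.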
row,Binder,binding signal
1,B1,0.018 R (bound/input frequency ratio)
2,B2,1.35 R (bound/input frequency ratio)
3,B3,0.59 R (bound/input frequency ratio)
4,B4,1.04 R (bound/input frequency ratio)
5,B5,0.176 R (bound/input frequency ratio)
6,B6,2.36 R (bound/input frequency ratio)
7,B7,0.0597 R (bound/input frequency ratio)
8,B8,0.529 R (bound/input frequency ratio)
9,B9,1.82 R (bound/input frequency ratio)
